# Measurements reported in PubChem BioAssay.
# Several values for one entry are separate records, joined by “and”; a condition that tells them apart may be missing. Identical values can stand only once.
# Target: Torsin-1A-interacting protein 1 (Homo sapiens) (UniProt Q5JTV8)
# Assay: LAP1 binders from COS7 cell lysate, primary screen, small-molecule microarray, 635/667 nm fluorescence (AID 1116)
# Details: COS7-hLAP1 lysate binding, 635 nm fluorescence, higher = more signal
# Sequence of Torsin-1A-interacting protein 1 (Homo sapiens) (Q5JTV8 whole entry, looked up): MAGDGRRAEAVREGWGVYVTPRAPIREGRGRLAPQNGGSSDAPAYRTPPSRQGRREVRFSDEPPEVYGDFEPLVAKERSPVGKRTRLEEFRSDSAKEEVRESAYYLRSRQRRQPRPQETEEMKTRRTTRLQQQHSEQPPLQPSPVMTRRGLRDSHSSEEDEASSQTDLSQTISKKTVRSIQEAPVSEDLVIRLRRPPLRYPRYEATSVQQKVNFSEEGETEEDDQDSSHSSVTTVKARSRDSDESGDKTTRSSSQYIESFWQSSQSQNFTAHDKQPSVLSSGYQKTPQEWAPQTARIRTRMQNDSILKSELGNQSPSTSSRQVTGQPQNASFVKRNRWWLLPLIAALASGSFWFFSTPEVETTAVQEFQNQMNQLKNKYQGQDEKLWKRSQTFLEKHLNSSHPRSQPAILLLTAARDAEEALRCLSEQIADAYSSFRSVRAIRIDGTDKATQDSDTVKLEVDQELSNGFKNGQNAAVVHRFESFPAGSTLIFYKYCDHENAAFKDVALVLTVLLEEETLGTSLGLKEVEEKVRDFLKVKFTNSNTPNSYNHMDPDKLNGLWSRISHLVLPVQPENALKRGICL
row,SMILES,composite z-score
1,CCOC(=O)[C@@H]1CC=C2CC1C(=O)N1CCC[C@@H]1[C@H]2O[Si](C)(C)C(C)(C)C (some centres not stated),-0.496 and -1.03
2,C=CCN(CCCC)C(=O)C(c1cccs1)N(C(=O)/C=C\C(=O)O)c1ccc(CCO)cc1 (configuration not stated),1.13 and -0.803
3,COC(=O)[C@H](C)NC(=O)CCC1CC(OC(=O)NCCc2ccc(F)cc2)CC2(CCCC(COC(=O)NCCCN3CCCC3=O)O2)O1 (some centres not stated),1.05
4,C[C@@H]1CC[C@@H](C(=O)O)N[C@H]1c1ccc(-c2ccco2)cc1,0.195
5,CCOC(=O)C[C@H]1[C@H](OC(=O)c2ccccc2-c2ccccc2)[C@@H](NC(=O)c2ccccc2)c2cc(OCCCO)ccc2N1C(=O)c1ccc2ccccc2n1,0.491 and 0.364
6,COC(=O)C1=C(C)N(Cc2ccccc2)C2=C3C(=O)N(C)C(=O)[C@@H]3[C@@](O)(C(=O)OC)C(=O)N2[C@@H]1c1ccccc1,0.015 and -0.101
7,CC(C)CON=C1C[C@@H](O)[C@@H](O)[C@@H]2[C@@H]3C(=O)N(c4cccc(Oc5ccccc5)c4)C(=O)[C@@H]3CC[C@H]12,0.357
8,C=C[C@@H](OC)[C@H](O)c1ccc(OCCO)cc1,0.91 and -0.0877
9,CC(CO)N1C(=O)[C@@H]2C3C(=O)OCCC=C[C@H]3OC23C=CCN(c2ccc(Cl)cc2)C(=O)[C@@H]13 (some centres not stated),-0.236 and 1.7
10,C=CCN(CCCCC)C(=O)C1N(CCOCCO)C(=O)C2C(C(=O)O)C3C=CC21O3 (configuration not stated),-1.04 and 1.94
11,C=CCN(C(=O)C1N(CCCCCCO)C(=O)C2C(C(=O)O)C3C=CC21O3)C(C)(C)C (configuration not stated),-1.85 and -0.489
12,COC(=O)C1=C(C)N(Cc2ccccc2)C2=C(C(C)=O)C[C@@](O)(C(=O)OC)C(=O)N2[C@@H]1c1ccccc1,0.974 and -0.069
